According to PubChem BioAssay AID602144 (Vanderbilt Specialized Chemistry Center, 2011):
Several values for one entry are separate records, joined by “and”; a condition that tells them apart may be missing. Equal values may be shown once. Unmarked numbers belong to inactive results. Activity calls are given as the source filed them. Cut-off read from the data, not from the text of the source: active = remaining activity below about 50%; inactive = the rest.

What follows are compounds tested against Phospholipase D1 (Homo sapiens) (UniProt Q13393) (assay: PLD1 inhibitors in cells, Calu-1 cells, single concentration (AID 602144;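 note: tested at 200 nM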)). Conditions: cellular PLD1 activity, stronger effect = lower value.
Sequence of Phospholipase D1 (Homo sapiens) (Q13393 whole entry, looked up): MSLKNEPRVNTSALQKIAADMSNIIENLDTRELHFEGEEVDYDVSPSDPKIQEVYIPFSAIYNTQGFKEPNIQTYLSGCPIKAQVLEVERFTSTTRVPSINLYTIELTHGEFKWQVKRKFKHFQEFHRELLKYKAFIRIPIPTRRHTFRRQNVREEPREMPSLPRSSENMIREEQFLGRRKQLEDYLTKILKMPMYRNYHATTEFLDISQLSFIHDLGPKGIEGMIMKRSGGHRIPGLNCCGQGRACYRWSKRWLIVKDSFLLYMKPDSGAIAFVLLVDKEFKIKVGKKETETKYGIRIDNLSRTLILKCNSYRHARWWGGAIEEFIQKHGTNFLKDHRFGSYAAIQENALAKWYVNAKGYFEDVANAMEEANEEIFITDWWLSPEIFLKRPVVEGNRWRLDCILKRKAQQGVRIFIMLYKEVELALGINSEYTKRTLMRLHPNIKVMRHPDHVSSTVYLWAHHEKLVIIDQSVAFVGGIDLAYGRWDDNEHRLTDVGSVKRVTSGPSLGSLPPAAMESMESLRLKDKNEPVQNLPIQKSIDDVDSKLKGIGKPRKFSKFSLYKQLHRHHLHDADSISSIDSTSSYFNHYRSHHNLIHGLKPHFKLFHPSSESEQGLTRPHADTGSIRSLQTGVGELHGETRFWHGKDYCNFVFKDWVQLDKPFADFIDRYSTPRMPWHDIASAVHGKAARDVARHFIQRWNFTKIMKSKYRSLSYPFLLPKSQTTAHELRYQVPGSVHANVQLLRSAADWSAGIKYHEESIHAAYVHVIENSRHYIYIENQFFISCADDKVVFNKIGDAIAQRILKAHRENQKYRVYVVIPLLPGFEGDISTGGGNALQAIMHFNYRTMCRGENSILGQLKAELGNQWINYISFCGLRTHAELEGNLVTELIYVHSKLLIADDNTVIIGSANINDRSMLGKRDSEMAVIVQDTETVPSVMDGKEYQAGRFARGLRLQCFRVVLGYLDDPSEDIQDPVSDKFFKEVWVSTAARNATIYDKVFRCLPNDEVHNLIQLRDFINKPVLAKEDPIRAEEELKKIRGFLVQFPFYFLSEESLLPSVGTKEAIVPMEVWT
Sequence of Phospholipase D1 (Homo sapiens) (Q13393 whole entry, looked up): as above

Structure (SMILES)	remaining activity
O=C(NCCN1CCC2(CCc3ccccc32)CC1)c1cnc2ccccc2c1	113%
C=CCCCCCCCCC(=O)NCCN1CCC(n2c(=O)[nH]c3ccccc32)CC1	81.3%
O=C(NCCN1CCN(c2ccncc2)CC1)c1cc2ccccc2s1	147%
O=C(NCCN1CCN(c2ccncc2)CC1)c1ccc(F)cc1O	152%
O=C(NCCN1CCN(c2ccccn2)CC1)c1ccc(C(F)(F)F)cc1	152%
CN1CCC2(CCN(CCNC(=O)c3ccc4ccccc4c3)CC2)C1=O	120%
O=C(NCCN1CCC(n2c(=O)[nH]c3ccccc32)CC1)C1(c2ccccc2)CCC1	127%
C[C@@H](CN1CCC(n2c(=O)[nH]c3cc(-c4ccccc4)ccc32)CC1)NC(=O)[C@H]1C[C@@H]1c1ccccc1	67.4%
O=C(NCCN1CCC(n2c(=O)[nH]c3ccccc32)CC1)c1cccc2cccnc12	30.7% (active)
Nc1cccc(Cl)c1C(=O)NCCN1CCC(n2c(=O)[nH]c3ccccc32)CC1	89.2%
O=C(NCCN1CCC(C(=O)NCc2ccc(Cl)cc2)CC1)c1ccc2ccccc2c1	99.2%
C[C@@H](CN1CCC(n2c(=O)[nH]c3ccccc32)CC1)NC(=O)c1ccc(F)c(F)c1	21.3% (active)
C[C@H](N)CN1CCC(c2nc3ccccc3n2C)CC1 (tested in a mixture with another compound)	88.8%
C[C@@H](NC(=O)NCCN1CCC(n2c(=O)[nH]c3ccccc32)CC1)c1ccccc1	131% and 118%
O=C(NCCN1CCC2(C=Cc3ccccc32)CC1)c1ccc2ccccc2c1	127%
C[C@@H](CN1CCC(n2c(=O)[nH]c3cc(I)ccc32)CC1)NC(=O)C1CC1c1ccccc1 (stereo not given in full)	19.9% (active)
O=C(N[C@@H](Cc1ccccc1)CN1CCC(n2c(=O)[nH]c3ccccc32)CC1)c1cnc2ccccc2c1	116%
C[C@H](CN1CCC2(CC1)CNCc1ccccc12)NC(=O)c1ccc2ccccc2c1	126%
C[C@@H](CN1CCC2(C=Cc3ccccc32)CC1)NC(=O)[C@H]1C[C@@H]1c1ccccc1	126%
C[C@@H](CN1CCC(n2c(=O)[nH]c3ccccc32)CC1)NC(=O)c1ccco1	41.7% (active)

Structure (SMILES)	remaining activity
O=C(NCCN1CCC2(CC1)CNCc1ccccc12)c1cnc2ccccc2c1	95.4%
C[C@H](CN1CCC2(CC1)CNc1ccccc12)NC(=O)c1ccc2ccccc2c1	34.6% (active)
C[C@@H](CN1CCC2(C=Cc3ccccc32)CC1)NC(=O)c1ccc2ccccc2c1	102%
NCCN1CCC(n2c(=O)[nH]c3cc(Cl)ccc32)CC1 (tested in a mixture with another compound)	62.4%
O=c1[nH]c2ccccc2n1C1CCN(CCNC(=S)Nc2ccccn2)CC1	148%
Cn1c(C(=O)NCCN2CCN(c3ccncc3)CC2)cc2ccccc21	188%
CC(C(=O)NCCN1CCN(c2ccncc2)CC1)(c1ccccc1)c1ccccc1	204%
O=C(NCCN1CCC(n2c(=O)[nH]c3ccccc32)CC1)Nc1cccc(C(F)(F)F)c1	135%
O=C(NCCN1CCC(n2nnc3ccccc32)CC1)c1cnc2ccccc2c1	79.2%
O=C(NCCN1CCC(C(=O)NCCCN2CCOCC2)CC1)c1ccc2ccccc2c1	68.3%
CC(C)[C@@H](CN1CCC(n2c(=O)[nH]c3ccccc32)CC1)NC(=O)c1ccc(F)cc1	103%
CCS(=O)(=O)NCCN1CCC(n2c(=O)[nH]c3ccccc32)CC1	121%
O=C(NCCN1CCC(n2c(=O)[nH]c3ccccc32)CC1)Nc1cccc(F)c1	20.1% (active)
O=C1c2ccccc2C(=O)N1CCCN1CCC(c2nc3ccccc3[nH]2)CC1	95.3%
O=C(NCCN1CCC(n2c(=O)[nH]c3ccc(F)cc32)CC1)c1ccc(Cl)c(Cl)c1	0% (active)
C[C@@H](CN1CCC2(CC1)CCN(C)C2=O)NC(=O)c1cnc2ccccc2c1	127%
O=C(NCCN1CCC(n2c(=O)[nH]c3ccccc32)CC1)c1cc2ccccc2c2ccccc12	7.23% (active)
O=C(N[C@@H](Cc1ccccc1)CN1CCC(n2c(=O)[nH]c3ccccc32)CC1)c1ccc(F)c(F)c1	90.2%
C[C@@H](CN1CCC(n2c(=O)[nH]c3ccccc32)CC1)NC(=O)COc1ccccc1	28.1% (active)
COc1cccc(N2CCN(CCNC(=O)c3ccc(F)cc3)CC2)c1	110%
